From PubChem BioAssay (NCI)
This is part of a sample that, as a whole, favours compounds with a hit. Of some 83,000 tested, about 20% had one in any assay.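 96-well plates, one dose, 48 hours. Percent growth reported; active if below 10.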 The source made the active and inactive calls.

Assays:
Test in all cases: NCI-60 one-dose screen, 48 h (100 = growth as untreated, 0 = no growth, -100 = all killed)
Settings in all cases: 10 µM unless noted
NCI-H23 lung = test system: NCI-H23 lung
NCI-H226 lung = test system: NCI-H226 lung
NCI-H322M lung = test system: NCI-H322M lung
HOP-62 NSCLC = test system: HOP-62 NSCLC
NCI-H460 lung = test system: NCI-H460 lung
HOP-92 NSCLC = test system: HOP-92 NSCLC
NCI-H522 lung = test system: NCI-H522 lung
A549/ATCC NSCLC = test system: A549/ATCC NSCLC
786-0 renal = test system: 786-0 renal
COLO 205 colon = test system: COLO 205 colon
DU-145 prostate = test system: DU-145 prostate
K-562 leukemia = test system: K-562 leukemia
MALME-3M melanoma = test system: MALME-3M melanoma
MDA-MB-231 breast = test system: MDA-MB-231 breast
RXF 393 renal = test system: RXF 393 renal
SF-268 CNS = test system: SF-268 CNS
SF-295 CNS = test system: SF-295 CNS
SF-539 CNS = test system: SF-539 CNS
UACC-257 melanoma = test system: UACC-257 melanoma
M14 melanoma = test system: M14 melanoma

Measured: growth

CCc1nnc(NC(=O)c2ccoc2COc2ccccc2)s1
inactive: NCI-H23 lung 57.9% | NCI-H226 lung 74.3% | NCI-H322M lung 86.9% | HOP-62 NSCLC 56.3% | NCI-H460 lung 27% | HOP-92 NSCLC 74.8% | NCI-H522 lung 38.6% | A549/ATCC NSCLC 62.1% | 786-0 renal 72.2% | COLO 205 colon 44.2% | DU-145 prostate 75.4% | K-562 leukemia 12.3% | MALME-3M melanoma 47.5% | MDA-MB-231 breast 55.9% | RXF 393 renal 54.2% | SF-268 CNS 66.7% | SF-295 CNS 36.1% | SF-539 CNS 43.5% | UACC-257 melanoma 76.9% | M14 melanoma 11.7%

O=C1NC(c2ccc(Cl)c(Cl)c2)=C/C1=C\c1ccccc1
active: 786-0 renal 9.12%
inactive: NCI-H23 lung 84.8% | NCI-H226 lung 57.7% | NCI-H322M lung 79% | HOP-62 NSCLC 69.1% | NCI-H460 lung 18.6% | HOP-92 NSCLC 72.1% | NCI-H522 lung 79% | A549/ATCC NSCLC 55.1% | COLO 205 colon 65.2% | DU-145 prostate 95.9% | K-562 leukemia 72.6% | MALME-3M melanoma 63.3% | MDA-MB-231 breast 69.9% | RXF 393 renal 65.2% | SF-268 CNS 92.3% | SF-295 CNS 52.2% | SF-539 CNS 84.7% | UACC-257 melanoma 98.2% | M14 melanoma 90.9%

COc1ccccc1-n1cnc(N)c1C(=O)c1cc(OC)c(OC)c(OC)c1
inactive: NCI-H23 lung 70% | NCI-H226 lung 56.7% | NCI-H322M lung 81.4% | HOP-62 NSCLC 52.8% | NCI-H460 lung 14.5% | HOP-92 NSCLC 70.3% | A549/ATCC NSCLC 47.9% | 786-0 renal 37.9% | COLO 205 colon 66.1% | DU-145 prostate 73.9% | K-562 leukemia 22% | MALME-3M melanoma 50.1% | MDA-MB-231 breast 64.8% | RXF 393 renal 33% | SF-268 CNS 38.5% | SF-295 CNS 24.9% | SF-539 CNS 35.6% | UACC-257 melanoma 59.8% | M14 melanoma 44.5%
active: NCI-H522 lung 1.87%

CCCC1CCCCN1C(=O)OCC(C)C (stereo not given)
inactive: NCI-H23 lung 152% | NCI-H226 lung 105% | NCI-H322M lung 104% | HOP-62 NSCLC 118% | NCI-H460 lung 107% | HOP-92 NSCLC 113% | NCI-H522 lung 99.4% | A549/ATCC NSCLC 104% | 786-0 renal 106% | COLO 205 colon 99.7% | DU-145 prostate 104% | K-562 leukemia 103% | MALME-3M melanoma 107% | MDA-MB-231 breast 109% | RXF 393 renal 119% | SF-268 CNS 96.1% | SF-295 CNS 94.5% | SF-539 CNS 100% | UACC-257 melanoma 110% | M14 melanoma 109%

CN(C)CCCCC(C(=O)CBr)(c1ccccc1)c1ccccc1
inactive: NCI-H23 lung 30.6% | NCI-H226 lung 86.1% | NCI-H322M lung 74.5% | HOP-62 NSCLC 51.8% | NCI-H460 lung 49.5% | A549/ATCC NSCLC 49.7% | DU-145 prostate 31% | MDA-MB-231 breast 38.1% | SF-268 CNS 48.7% | SF-295 CNS 43.7% | SF-539 CNS 20.2% | M14 melanoma 18.8%
active: HOP-92 NSCLC -12.2% | NCI-H522 lung -90% | 786-0 renal 5.16% | COLO 205 colon -76% | K-562 leukemia -7.09% | MALME-3M melanoma -55.9% | RXF 393 renal -51.5% | UACC-257 melanoma 6.07%

C[C@H]1[C@@H]2[C@H]3CC[C@@H]4[C@@]5(C)Cc6c([nH]c7ccccc67)C(C)(C)[C@@H]5CC[C@@]4(C)[C@]3(C)CC[C@]23CO[C@]1(C)[C@@H](C(=O)/C=C/c1ccccn1)C3
inactive: NCI-H23 lung 91.7% | NCI-H226 lung 101% | NCI-H322M lung 112% | HOP-62 NSCLC 109% | NCI-H460 lung 98.3% | HOP-92 NSCLC 67.2% | NCI-H522 lung 92.1% | A549/ATCC NSCLC 89.4% | 786-0 renal 106% | COLO 205 colon 102% | DU-145 prostate 102% | K-562 leukemia 72.5% | MALME-3M melanoma 106% | MDA-MB-231 breast 85% | RXF 393 renal 89.3% | SF-268 CNS 88.8% | SF-295 CNS 99.4% | SF-539 CNS 84.9% | UACC-257 melanoma 103% | M14 melanoma 93.6%

COc1cc2nc(Cl)nc(Nc3cccc(C(=O)/C=C/c4ccc(Cl)cc4)c3)c2cc1OC
inactive: NCI-H23 lung 80.9% | NCI-H226 lung 88.1% | NCI-H322M lung 83.1% | HOP-62 NSCLC 86.8% | NCI-H460 lung 91.3% | HOP-92 NSCLC 78.3% | NCI-H522 lung 77.6% | A549/ATCC NSCLC 78.2% | 786-0 renal 64.8% | COLO 205 colon 86.9% | DU-145 prostate 88.2% | K-562 leukemia 11.3% | MALME-3M melanoma 88.2% | MDA-MB-231 breast 73.7% | RXF 393 renal 62.7% | SF-268 CNS 85.7% | SF-295 CNS 80.6% | SF-539 CNS 50% | UACC-257 melanoma 94% | M14 melanoma 70.2%
